Assay results from PubChem BioAssay (NCI).
Compounds without any hit were thinned out: in the full panel of roughly 83,000, 20% have a hit.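 Assay: single dose, 48 h. Readout: percent growth (0 = no net growth; negative = cell death). Active: <10.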 A number with no mark means an inactive call. Active and inactive are the calls of the source.

Legend:
Experiment in all cases: NCI-60 one-dose screen, 48 h (100 = growth as untreated, 0 = no growth, -100 = all killed)
Settings in all cases: 10 µM
HOP-92 NSCLC = system: HOP-92 NSCLC
K-562 leukemia = system: K-562 leukemia
MALME-3M melanoma = system: MALME-3M melanoma
RXF 393 renal = system: RXF 393 renal
SK-MEL-2 melanoma = system: SK-MEL-2 melanoma
SN12C renal = system: SN12C renal
TK-10 renal = system: TK-10 renal
A498 renal = system: A498 renal
RPMI-8226 leukemia = system: RPMI-8226 leukemia
OVCAR-3 ovarian = system: OVCAR-3 ovarian
BT-549 breast = system: BT-549 breast
MDA-MB-435 melanoma = system: MDA-MB-435 melanoma
HCC-2998 colon = system: HCC-2998 colon
UACC-257 melanoma = system: UACC-257 melanoma
CAKI-1 renal = system: CAKI-1 renal

Structure (SMILES) | growth (HOP-92 NSCLC) | growth (K-562 leukemia) | growth (MALME-3M melanoma) | growth (RXF 393 renal) | growth (SK-MEL-2 melanoma) | growth (SN12C renal) | growth (TK-10 renal) | growth (A498 renal) | growth (RPMI-8226 leukemia) | growth (OVCAR-3 ovarian) | growth (BT-549 breast) | growth (MDA-MB-435 melanoma) | growth (HCC-2998 colon) | growth (UACC-257 melanoma) | growth (CAKI-1 renal)
C[C@@H]1CCC/C=C/[C@H]2C[C@@H](O)C[C@@H]2[C@@H](O)/C=C/C(=O)O1 | -4.99% (active) | 15% | -7.08% (active) | -8.61% (active) | -38.9% (active) | 11.4% | -45% (active) | -14.7% (active) | -1.65% (active) | -1.9% (active) | 6.57% (active) | 17.5% | 21.1% |  | 
NC1CCc2cc(O)c(O)cc2C1 (configuration not stated) |  | 1.68% (active) |  | 81.9% | 97.7% | 90.5% | 94.6% | 71.9% | 17.2% | 101% | 86.3% | 81.4% | 46.2% | 103% | 94.1%
CC1=C(CN(O)C(N)=O)C2=C(C)C3(CC3)[C@@](C)(O)C(=O)C2=C1 | -21.1% (active) | 95.4% | -39.2% (active) | -78.9% (active) | -47.8% (active) | 15.4% | -15% (active) | -82% (active) | 91.5% | -26.9% (active) | -24.5% (active) | -20.2% (active) | -53.2% (active) | -14.7% (active) | -3.78% (active)
N#Cc1c(-n2c(Br)c(Br)c3cc(Br)ccc32)[nH]c2c(Br)cc(Br)cc12 | -31.4% (active) | 7.11% (active) | -17.4% (active) | -31.7% (active) | -61.2% (active) | 0.622% (active) | -2.55% (active) | -73% (active) | -3.21% (active) |  | -54.7% (active) | -0.901% (active) | 2.82% (active) | -23.8% (active) | -3.39% (active)
CC1=C2C(=C[C@@](C)(COC(=O)c3ccc(S(=O)(=O)F)cc3)[C@@H]2O)C(=O)[C@](C)(O)C12CC2 |  | 6.74% (active) | -56.1% (active) | -88.8% (active) |  | -2.35% (active) | -6.77% (active) |  | 89.7% |  | -88.2% (active) | -72.2% (active) | -50.6% (active) | -52.7% (active) | -0.688% (active)
N#Cc1nc(-c2ccccc2)oc1N1CCC(S(=O)(=O)F)CC1 | 94.2% | 103% | 98.9% | 92.3% | 120% | 100% | 113% | 108% | 101% |  | 108% | 98.8% | 104% | 107% | 100%
CC1=C2C(=C[C@@](C)(COC(=O)c3ccc(S(=O)(=O)F)cc3)[C@@H]2OC(=O)c2ccc(S(=O)(=O)F)cc2)C(=O)[C@](C)(O)C12CC2 | -17.1% (active) | 23.8% | -57.3% (active) |  |  | 21% | -3.99% (active) |  | 67% |  | -90.2% (active) | 3.18% (active) | -60% (active) | 60% | -2.73% (active)
CC1=C(CN(O)C(N)=O)C2=C(C)C3(CC3)[C@](C)(O)C(=O)C2=C1 | -3.67% (active) | 0.207% (active) | 2.97% (active) | -85.3% (active) | -28.8% (active) | 25.1% | -5.27% (active) | -76.5% (active) | -22.7% (active) | -3.14% (active) | 12.9% | -42.8% (active) | -63.1% (active) | 6.8% (active) | 4.61% (active)
COC1[C@@H]2C[C@H]3C(C)(C)O[C@@](C/C=C(/C)C(=O)O)(C2=O)[C@]32Oc3c(CC=C(C)C)c4c(c(O)c3C(=O)[C@H]12)C=CC(C)(C)O4 (some centres not stated) | -36.4% (active) | 2.55% (active) | -90.2% (active) | -81.1% (active) | -65.5% (active) | -16.7% (active) |  | -67.8% (active) | -17% (active) | -90.6% (active) | -3.07% (active) | -58.2% (active) | -81.9% (active) | -48.2% (active) | 
CC1=C2C(=C[C@@](C)(COS(C)(=O)=O)[C@@H]2O)C(=O)[C@](C)(O)C12CC2 | -15.5% (active) | 3.56% (active) | -33% (active) | -78.1% (active) | -39.5% (active) | 13.8% | 5.33% (active) | -61% (active) |  | 7.64% (active) | -15.9% (active) |  | -25.7% (active) | 0.386% (active) | -31.5% (active)
